From PubChem
The entries come from a sample that favours hits as a whole.
GluA2 TARP mod: modulators of GluA2-stargazin AMPA receptor complexes, primary screen, cell-based, membrane potential dye; calls only at 30 µM; actives 3.5% (n = 40,000); HEK293 GluA2+stargazin, membrane potential dye (FDSS), glutamate EC50; hits were called plate by plate, in both directions;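 active means any of four per-well response measures lying three or more SD from its plate-wide compound average, in either direction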
GIRK2 activator: activators of NPY4-receptor-primed GIRK2 channels, summary, cell-based, HEK293, thallium flux; HEK293 GIRK2/NPY4 cells, thallium flux fluorescence; activation (% efficacy), % for hits at 37.5 µM; 34,000 tested, under 10 active; AID 1259324, 2017;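 active means primary screen hit, no activity in plain HEK293 cells, and in GIRK2-only cells above 5% efficacy rising with concentration; inactive means the rest, including fluorescent compounds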;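 further: efficacy is normalized control-subtracted fluorescence 15 s after thallium addition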
Target sequence (P48051 whole entry, looked up): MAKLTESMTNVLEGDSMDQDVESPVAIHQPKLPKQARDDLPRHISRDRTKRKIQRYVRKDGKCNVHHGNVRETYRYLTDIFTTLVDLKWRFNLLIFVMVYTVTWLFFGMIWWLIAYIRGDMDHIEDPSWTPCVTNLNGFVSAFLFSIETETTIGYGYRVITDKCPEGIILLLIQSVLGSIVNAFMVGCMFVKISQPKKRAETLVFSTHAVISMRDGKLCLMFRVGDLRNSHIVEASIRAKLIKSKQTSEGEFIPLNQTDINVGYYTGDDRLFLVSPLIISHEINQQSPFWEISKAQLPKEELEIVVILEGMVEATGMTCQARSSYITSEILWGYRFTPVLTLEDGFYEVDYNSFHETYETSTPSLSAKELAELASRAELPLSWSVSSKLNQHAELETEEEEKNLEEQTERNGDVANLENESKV
An asterisk follows results filed as active; i = inactive; . = no result given; + = active, no number; ! = not confirmed by another sample.

SMILES | GluA2 TARP mod | GIRK2 activator
Cc1cc(OCC(O)CN2CCN(Cc3ccc4c(c3)OCO4)CC2)ccc1Cl (centres undefined) | i | .
CCCC(=O)Nc1ccc(O)c(C(=O)/C=C/c2ccc(C(=O)O)cc2)c1 | i | .
CC(C)(C)c1ccc(C(=O)NCC2CCN(c3ncccn3)CC2)cc1 | i | i
CCCC(CCC)C(=O)N1CCN(c2nccn2C)CC1 | . | i
CC(C)Sc1cccc(C(=O)Nc2sccc2C#N)c1 | + | .
COc1ccc(-c2ccc(N3CCC(C(=O)N4CCOCC4)CC3)nn2)cc1 | i | i
Cc1cc(-c2nnc(NC(=O)c3cccc(C(F)(F)F)c3)o2)nn1C | i | i
O=C(Cc1ccc(NC(=O)C2c3ccccc3Oc3ccccc32)cc1)NCC(F)(F)F | . | i
Cc1ccc2nc3c(cc(C(=O)NCCN4CCOCC4)n3C)c(=O)n2c1 | i | i
Cc1cc(-c2nnc(NC(=O)c3cc(Cl)sc3Cl)o2)nn1C | i | i
CC(C)S(=O)(=O)c1ccc(CC(=O)Nc2cc(-c3cccs3)nn2CCO)cc1 | i | i
O=C(NCCCN1CCOCC1)C(=O)Nc1ccc(F)c([N+](=O)[O-])c1 | + | i
Cc1cc(N2CCCCC2)nc(N2CCN(C(=O)c3ccccc3)CC2)n1 | + | .
Cc1cc(C(=O)N2CCOCC2)nn1CC(=O)NCCc1ccccc1 | i | i
O=C(Cc1ccc(NC(=O)C23CC4CC(CC(C4)C2)C3)cc1)NCc1cccs1 | i | i
CSc1ccccc1NC(=O)Cn1c(-c2cnccn2)nc2ccccc21 | + | i
COc1ccc2sc(=NC(C)=O)n(CCSC)c2c1 | i | .
N#Cc1nc(-c2ccc(S(=O)(=O)N3CCCCCC3)cc2)oc1NCc1ccccc1 | i | i
O=S(=O)(c1ccc(F)cc1)N1CCN(c2ccc3nnc(-c4ccco4)n3n2)CC1 | + | i
Cc1nn(C2CCS(=O)(=O)C2)c2nc(-c3ccco3)cc(C(=O)NCC3CCCO3)c12 (centres undefined) | i | i
Cc1cccc(-n2ncc3c(=O)[nH]c(-n4nc(C)cc4NC(=O)C4CC4)nc32)c1 | i | i
O=C(COc1ccc(F)cc1F)NCCn1nc(-c2cccs2)ccc1=O | i | i
O=C(CSc1nccn(-c2ccc(Cl)cc2)c1=O)Nc1ccc(F)cc1F | + | .
CC(C)Sc1ccc(CC(=O)N2CCC(c3nnc(C(C)C)o3)CC2)cc1 | + | i
Cc1cc(C)c2c(n1)nn1c(N3CCN(Cc4ccccc4)CC3)cc(C)nc21 | + | i
SMILES | GluA2 TARP mod | GIRK2 activator
Cc1cc(C)c(C)c(S(=O)(=O)NCCCN2CCOC(c3ccccc3)C2)c1C (centres undefined) | . | i
Cc1ccc(-c2cc(=O)n(CC(=O)NCc3cccnc3)cn2)cc1 | i | i
O=C(Nc1ccc2ncsc2c1)c1ccc(S(=O)(=O)N2CCc3ccccc3C2)cc1 | i | i
CCOc1cn(-c2ccc(F)cc2)nc1C(=O)N1c2ccccc2CC1C (centres undefined) | + | i
COc1cc(/C=C2\SC(=S)N(c3ccc(O)c(C(=O)O)c3)C2=O)ccc1O | i | .
CCOc1ccccc1C(=O)NCC(O)(c1ccccc1)C1CC1 (centres undefined) | + | .
OC(COc1ccc(Br)cc1)C[N+]1(Cc2ccccc2)CCCCC1 (centres undefined) | i | .
Cc1ccc(C)c2sc(N(CCN3CCOCC3)C(=O)c3ccc4ncsc4c3)nc12 | i | .
COC(=O)C1=C(CS(=O)(=O)c2ccccc2)NC(=O)NC1c1ccc(OC)c(OC)c1 (centres undefined) | + | .
CCc1ccc(-c2cc3c(=O)n(Cc4nc(-c5ccc(OC)cc5OC)no4)ccn3n2)cc1 | i | i
CC1=NN(c2ccccc2)C(=O)C1C(=O)c1sc(-c2ccccc2)nc1C (centres undefined) | i | i
CCC(=O)Nc1sc2c(c1-c1nc3ccccc3s1)CCN(Cc1ccccc1)C2 | i | .
Cc1cc(OCCn2c(CN(C)C(=O)c3ccco3)nc3ccccc32)ccc1Cl | i | i
O=C(/C=C/c1ccccc1)NCC1CCN(Cc2ccsc2)CC1 | + | i
Cc1cc(S(=O)(=O)NCCn2nc(-c3ccc(Cl)cc3)ccc2=O)ccc1F | i | .
Cc1ccc(NS(=O)(=O)c2ccccc2)c(C(=O)c2ccccc2)c1 | + | .
O=C(NCCOc1cccc(C(F)(F)F)c1)c1ccc([N+](=O)[O-])cc1 | + | i
COc1ccc2nc(N(CCN3CCOCC3)C(=O)c3ccc4c(c3)OCCO4)sc2c1 | + | .
CC(C)Sc1cccc(C(=O)Nc2sccc2C(N)=O)c1 | + | .
CCOC(=O)c1ccc(NC(=O)c2ccn(C)n2)cc1 | i | i
CC1CC(C)CN(C(=O)C(=O)c2cn(CC(=O)N3CCOCC3)c3ccccc23)C1 (centres undefined) | i | .
COc1ccccc1NC(=O)NC1CS(=O)(=O)CC1Cl (centres undefined) | i | i
CCCn1c(C2CC(=O)N(CCc3ccccc3)C2)nc2ccccc21 (centres undefined) | + | .
CCCC(=O)Nc1ccc(C(=O)NCCNC(=O)c2ccccc2OC)cc1 | i | i
COc1ccc(CNC(=O)Nc2ccc3c(c2)N(C(=O)C(C)C)CCC3)cc1OC | . | i
SMILES | GluA2 TARP mod | GIRK2 activator
COc1ccc(OC)c(-c2ccc(SCC(=O)NC3CCCC3)nn2)c1 | i | i
Cc1nc(NC(=O)c2ccc(S(=O)(=O)N3CCCCC3)cc2)sc1C | i | i
COc1ccc(S(=O)(=O)N2CCOC23CCN(C(=O)c2cc(C)oc2C)CC3)cc1 | i | i
COc1ccc(S(=O)(=O)CC(=O)Nc2nc(-c3ccccc3)cs2)cc1 | i | i
CS(=O)(=O)N1CCN(C(=O)C2CC(=O)c3ccccc32)CC1 (centres undefined) | i | i
CN(C)CCCNc1nc2ccc([N+](=O)[O-])cc2s1 | + | i
Cn1ccc(C(=O)Nc2ccc3c(c2)OCO3)n1 | i | i
O=C(CCC(=O)c1ccccc1)NCC#CCN1CCc2ccccc2C1 | i | .
O=C1CC(c2nc3ccccc3n2CC2CCCCC2)CN1CCc1ccccc1 (centres undefined) | + | .
CCOc1ccccc1NC(=O)CSc1nnnn1-c1cccc(C)c1 | +! | i
COc1ccc(-c2csc(NC(=O)c3ccc(SC(C)C)cc3)n2)c(OC)c1 | + | .
Cc1ccc(C)c(S(=O)(=O)NC2CCCC(O)C2)c1 (centres undefined) | i | i
O=C(c1ccco1)N1CCC(Cn2cccn2)CC1 | i | i
COC(=O)c1ccc2c(=O)n(CCN3CCCCC3)c(=S)[nH]c2c1 | i | i
COc1ccc(-c2nnc(NC(=O)c3ccn(C)n3)o2)cc1OC | i | i
CCn1ccc(C(=O)N(Cc2cccnc2)c2nc3c(C(C)C)cccc3s2)n1 | . | i
O=C(CN(Cc1ccc(Cl)cc1)S(=O)(=O)c1cccnc1)N1CCCc2ccccc21 | i | i
